From PubChem BioAssay AID1159580 (chemical genetic matrix, 2015)
The whole screen tested about 5,500 compounds, of which about 2,000 (36%) were called active. Not shown: some 18% with an inconclusive outcome. Some of the results follow. A number with no mark means an inactive call. Rule as the data show it: active = normalized growth mostly below about 0.91 (no sharp cut-off); inconclusive = no clear call, values can overlap the other calls; inactive = mostly above about 0.92.

Test: chemical genetic growth profiling, strain panel (AID 1159580);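 also: tested at 20 µM; growth read once vehicle control cultures reached saturation at 30 °C; 1 = growth at the plate median or of vehicle wells; lower values mean less growth of the strain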
Settings: S. cerevisiae deletion strains, growth OD

Cc1ccc(-c2nn(-c3ccccc3)c(=O)c3ccccc23)cc1C
normalized growth (locus YAL013W, strain DEP1, hits give low values): 0.953
normalized growth (locus YBR229C, strain ROT2, hits give low values): 0.968
normalized growth (locus YCL061C, strain MRC1, hits give low values): 0.967
normalized growth (locus YDL101C, strain DUN1, hits give low values): 0.957
normalized growth (locus YDR150W, strain NUM1, hits give low values): 0.978
normalized growth (locus YEL061C, strain CIN8, hits give low values): 0.908 (active)
normalized growth (locus YGR078C, strain PAC10, hits give low values): 0.955
normalized growth (locus YGR229C, strain SMI1, hits give low values): 0.984
normalized growth (locus YHR030C, strain SLT2, hits give low values): 0.504 (active)
normalized growth (locus YHR087W, strain rtc3, hits give low values): 0.922
normalized growth (locus YJL187C, strain SWE1, hits give low values): 0.979
normalized growth (locus YJR043C, strain POL32, hits give low values): 0.998
normalized growth (locus YJR075W, strain HOC1, hits give low values): 0.908
normalized growth (locus YKL190W, strain CNB1, hits give low values): 0.977
normalized growth (locus YLR039C, strain RIC1, hits give low values): 0.634 (active)
normalized growth (locus YLR058C, strain SHM2 (second series), hits give low values): 0.967
normalized growth (locus YLR085C, strain ARP6, hits give low values): 0.736 (active)
normalized growth (locus YLR262C, strain YPT6, hits give low values): 0.629 (active)
normalized growth (locus YML094W, strain GIM5, hits give low values): 0.922
normalized growth (locus YMR219W, strain ESC1, hits give low values): 0.962
normalized growth (locus YMR263W, strain SAP30, hits give low values): 0.937
normalized growth (locus YNL153C, strain GIM3, hits give low values): 0.992
normalized growth (locus YNL298W, strain CLA4 (second series), hits give low values): 0.936
normalized growth (locus YNL322C, strain KRE1, hits give low values): 0.964
normalized growth (locus YNR030W, strain Alg12, hits give low values): 0.918
normalized growth (locus YOL006C, strain TOP1, hits give low values): 0.804
normalized growth (locus YPL055C, strain LGE1, hits give low values): 0.928
normalized growth (locus YPL241C, strain CIN2, hits give low values): 0.917
normalized growth (locus YPR135W, strain CTF4, hits give low values): 0.612 (active)
